According to PubChem BioAssay AID1159580 (chemical genetic matrix, 2015):
Screen size: about 5,500 compounds; about 2,000 (36%) were called active. About 18% were inconclusive and are not listed. Rule as the data show it: active = normalized growth mostly below about 0.91 (no sharp cut-off); inconclusive = no clear call, values can overlap the other calls; inactive = mostly above about 0.92. This is one part of the list.

Assay: chemical genetic growth profiling, strain panel (AID 1159580);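 also: tested at 20 µM; growth read once vehicle control cultures reached saturation at 30 °C; 1 = growth at the plate median or of vehicle wells; lower values mean less growth of the strain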
Settings: growth OD

Measured: normalized growth

CC1(C)C(=O)[C@@H]2O[C@@H]2[C@@]2(C)C1C[C@@H](O)[C@]1(C)C2CC[C@@]2(C)[C@H](c3ccoc3)OC(=O)C3OC321 (some centres not stated)
inactive: S. cerevisiae deletion strains, locus YJL187C, strain SWE1, hits give low values 0.994 | S. cerevisiae deletion strains, locus YJR043C, strain POL32, hits give low values 0.998 | S. cerevisiae deletion strains, locus YJR066W, strain TOR1, hits give low values 0.926 | S. cerevisiae deletion strains, locus YKL009W, strain mrt4, hits give low values 1.02 | S. cerevisiae deletion strains, locus YKL068W, hits give low values 0.993 | S. cerevisiae deletion strains, locus YKL085W, strain MDH1 (second series), hits give low values 0.997 | S. cerevisiae deletion strains, locus YKL085W, strain MDH1, hits give low values 0.997 | S. cerevisiae deletion strains, locus YKL160W, strain elf1, hits give low values 0.998 | S. cerevisiae deletion strains, locus YKR001C, strain vps1, hits give low values 0.979 | S. cerevisiae deletion strains, locus YKR026C, strain gcn3, hits give low values 0.995 | S. cerevisiae deletion strains, locus YKR091W, strain srl3, hits give low values 0.992 | S. cerevisiae deletion strains, locus YLL001W, strain dnm1, hits give low values 0.99 | S. cerevisiae deletion strains, locus YLL026W, hits give low values 0.99 | S. cerevisiae deletion strains, locus YLL041C, strain sdh2, hits give low values 0.999 | S. cerevisiae deletion strains, locus YLR027C, strain aat2, hits give low values 0.984 | S. cerevisiae deletion strains, locus YLR039C, strain RIC1, hits give low values 1.11 | S. cerevisiae deletion strains, locus YLR058C, strain SHM2, hits give low values 0.997 | S. cerevisiae deletion strains, locus YLR102C, strain apc9, hits give low values 0.987 | S. cerevisiae deletion strains, locus YLR113W, strain HOG1, hits give low values 1.01 | S. cerevisiae deletion strains, locus YLR221C, strain rsa3, hits give low values 0.999 | S. cerevisiae deletion strains, locus YLR258W, strain gsy2, hits give low values 1.02 | S. cerevisiae deletion strains, locus YLR262C, strain YPT6 (second series), hits give low values 0.973 | S. cerevisiae deletion strains, locus YLR268W, strain sec22, hits give low values 0.987 | S. cerevisiae deletion strains, locus YLR320W, strain mms22, hits give low values 0.998 | S. cerevisiae deletion strains, locus YLR330W, strain CHS5, hits give low values 1 | S. cerevisiae deletion strains, locus YLR342W, strain FKS1 (second series), hits give low values 0.992 | S. cerevisiae deletion strains, locus YLR342W, strain FKS1, hits give low values 0.999 | S. cerevisiae deletion strains, locus YLR357W, strain rsc2, hits give low values 0.968 | S. cerevisiae deletion strains, locus YLR370C, strain arc18, hits give low values 0.995 | S. cerevisiae deletion strains, locus YLR371W, strain rom2, hits give low values 0.982 | S. cerevisiae deletion strains, locus YLR384C, strain iki3, hits give low values 1.02 | S. cerevisiae deletion strains, locus YLR418C, strain cdc73, hits give low values 0.919 | S. cerevisiae deletion strains, locus YML016C, strain PPZ1, hits give low values 1.01 | S. cerevisiae deletion strains, locus YML032C, strain rad52, hits give low values 0.994 | S. cerevisiae deletion strains, locus YML120C, strain ndi1, hits give low values 1 | S. cerevisiae deletion strains, locus YML124C, strain tub3, hits give low values 0.996 | S. cerevisiae deletion strains, locus YMR058W, strain fet3, hits give low values 1 | S. cerevisiae deletion strains, locus YMR078C, strain ctf18, hits give low values 0.994 | S. cerevisiae deletion strains, locus YMR125W, strain sto1, hits give low values 1 | S. cerevisiae deletion strains, locus YMR129W, hits give low values 1 | S. cerevisiae deletion strains, locus YMR205C, strain PFK2, hits give low values 0.999 | S. cerevisiae deletion strains, locus YMR223W, strain ubp8, hits give low values 0.979 | S. cerevisiae deletion strains, locus YMR231W, strain pep5, hits give low values 0.98 | S. cerevisiae deletion strains, locus YMR263W, strain SAP30, hits give low values 0.974 | S. cerevisiae deletion strains, locus YMR307W, strain GAS1, hits give low values 0.938 | S. cerevisiae deletion strains, locus YNL067W, strain RPL9B, hits give low values 0.982 | S. cerevisiae deletion strains, locus YNL071W, strain lat1, hits give low values 0.998 | S. cerevisiae deletion strains, locus YNL183C, strain NPR1, hits give low values 0.951 | S. cerevisiae deletion strains, locus YNL209W, strain ssb2, hits give low values 1.01 | S. cerevisiae deletion strains, locus YNL233W, strain BNI4, hits give low values 0.99 | S. cerevisiae deletion strains, locus YNL248C, strain rpa49, hits give low values 0.991 | S. cerevisiae deletion strains, locus YNL250W, strain rad50, hits give low values 0.982 | S. cerevisiae deletion strains, locus YNL271C, strain bni1, hits give low values 0.989 | S. cerevisiae deletion strains, locus YNL298W, strain CLA4, hits give low values 0.971 | S. cerevisiae deletion strains, locus YNL307C, strain MCK1, hits give low values 0.967 | S. cerevisiae deletion strains, locus YNL322C, strain KRE1 (second series), hits give low values 1 | S. cerevisiae deletion strains, locus YNR049C, strain mso1, hits give low values 1.01 | S. cerevisiae deletion strains, locus YNR052C, strain pop2, hits give low values 0.964 | S. cerevisiae deletion strains, locus YOL006C, strain TOP1, hits give low values 0.992 | S. cerevisiae deletion strains, locus YOL012C, strain htz1 0.956 | S. cerevisiae deletion strains, locus YOL147C, strain pex11, hits give low values 0.988 | S. cerevisiae deletion strains, locus YOR001W, strain rrp6, hits give low values 1.02 | S. cerevisiae deletion strains, locus YOR061W, strain CKA2, hits give low values 1.01 | S. cerevisiae deletion strains, locus YOR069W, strain VPS5, hits give low values 1 | S. cerevisiae deletion strains, locus YOR070C, strain gyp1, hits give low values 0.992 | S. cerevisiae deletion strains, locus YOR080W, strain dia2, hits give low values 0.988 | S. cerevisiae deletion strains, locus YOR083W, strain WHI5, hits give low values 0.992 | S. cerevisiae deletion strains, locus YOR106W, strain vam3, hits give low values 0.995 | S. cerevisiae deletion strains, locus YOR136W, strain idh2, hits give low values 0.975 | S. cerevisiae deletion strains, locus YOR144C, strain elg1, hits give low values 0.985 | S. cerevisiae deletion strains, locus YOR184W, strain ser1, hits give low values 0.978 | S. cerevisiae deletion strains, locus YOR231W, strain MKK1, hits give low values 0.983 | S. cerevisiae deletion strains, locus YOR265W, strain rbl2, hits give low values 0.983 | S. cerevisiae deletion strains, locus YOR270C, strain vph1, hits give low values 0.946 | S. cerevisiae deletion strains, locus YOR290C, strain snf2, hits give low values 0.968 | S. cerevisiae deletion strains, locus YOR316C, strain cot1, hits give low values 0.992 | S. cerevisiae deletion strains, locus YPL051W, strain arl3, hits give low values 0.986 | S. cerevisiae deletion strains, locus YPL078C, strain atp4, hits give low values 1.01 | S. cerevisiae deletion strains, locus YPL106C, strain sse1, hits give low values 1 | S. cerevisiae deletion strains, locus YPL240C, strain hsp82, hits give low values 1.01 | S. cerevisiae deletion strains, locus YPL256C, strain CLN2, hits give low values 0.952 | S. cerevisiae deletion strains, locus YPR119W, strain clb2, hits give low values 0.982 | S. cerevisiae deletion strains, locus YPR141C, strain kar3, hits give low values 0.992 | S. cerevisiae deletion strains, locus YPR163C, strain tif3, hits give low values 0.979 | S. cerevisiae deletion strains, locus YPR167C, strain met16, hits give low values 0.982 | S. cerevisiae deletion strains, strain wtn01, hits give low values 0.999 | S. cerevisiae strains, strain wild type, hits give low values 0.994
